The values that follow come from PubChem BioAssay (NCATS).

The target in test [1] is Cellular tumor antigen p53 (Homo sapiens) (UniProt P04637). The test can be described thus: Primary qHTS for small molecule compounds that upregulate eGFP-tagged delta133p53alpha (in N-terminal) cells. (AID 2060322). Also: nearly all actives have a fitted effect of over 75% in size. Also: potency is read from the fitted curve at half-maximal effect.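 As to activation: cells pre-induced with doxycycline then dosed without doxycycline; series mostly up to about 56 µM; 0% = DMSO vehicle and 100% = reference activator.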 The following applies: NCI-H358 eGFP-delta133p53alpha fluorescence, 24 h; activation: stronger effect = higher value. The method in brief: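 NCI-H358 cells pre-induced 24 h with 10 ng/ml doxycycline for eGFP-delta133p53alpha, plated dox-free and exposed 24 h at 37C to titrated compounds. Fixed, Hoechst-stained; gated GFP peak intensity by laser scanning cytometry, normalized to DMSO (0%) and 57.5 uM 5-azacytidine (100%).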

For test [2], the target named is Aldehyde dehydrogenase, mitochondrial (Homo sapiens) (UniProt P05091). Put plainly: qHTS for Inhibitors of the Aldehyde Dehydrogenase Family (ALDH2) Confirmatory screens (AID 2061303; active = well fitted inhibition curve with a large enough effect; title and protocol of this record describe different tests; also: nearly all actives have a fitted effect of over 45% in size; also: potency is read from the fitted curve at half-maximal effect). Background: qHTS replaces the single test concentration by a dilution series.
The target is the same in test [3]. The test can be described thus: qHTS for Inhibitors of the Aldehyde Dehydrogenase Family (ALDH2) Primary screen (AID 2061308). Also: nearly all actives have a fitted effect of over 55% in size. Also: potency is read from the fitted curve at half-maximal effect.
Test [4] has as its target Retinal dehydrogenase 2 (Homo sapiens) (UniProt O94788). The test can be described thus: qHTS for Inhibitors of the Aldehyde Dehydrogenase Family (ALDH1A2) Confirmation screens (AID 2061314). Also: nearly all actives have a fitted effect of over 65% in size. Also: potency is read from the fitted curve at half-maximal effect.
Test [5] concerns the target Retinaldehyde dehydrogenase 3 (Homo sapiens) (UniProt P47895). The test can be described thus: qHTS for Inhibitors of the Aldehyde Dehydrogenase Family (ALDH1A3) Primary screen (AID 2061315).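 Also: plate controls were DMSO vehicle for no effect and reference inhibitor for full effect.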
The target of test [6] is Aldehyde dehydrogenase 1A1 (Homo sapiens) (UniProt P00352). The test can be described thus: qHTS for Inhibitors of the Aldehyde Dehydrogenase Family (ALDH1A1) Confirmatory screens (AID 2061316). Also: nearly all actives have a fitted effect of over 65% in size. Also: potency is read from the fitted curve at half-maximal effect.
For test [7], the target named is Retinaldehyde dehydrogenase 3 (Homo sapiens) (UniProt P47895). Put plainly: qHTS for Inhibitors of the Aldehyde Dehydrogenase Family (ALDH1A3) Confirmatory screens (AID 2061311). Also: nearly all actives have a fitted effect of over 60% in size. Also: potency is read from the fitted curve at half-maximal effect.
Test [8] in a line: BET inhibitor-based combinations targeting novel dependencies in MECOM-rearranged (r) AML: SET-2 cell line (AID 2202231). Also: nearly all actives have a fitted effect of over 35% in size. Also: potency is read from the fitted curve at half-maximal effect.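 As to viability: plate controls were DMSO treated cells for no effect and wells without cells for full effect.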 Particulars: SET-2 AML cells viability, CellTiter-Glo luminescence, 48 h; viability: stronger effect = lower value, concentration not given here. A digest of the protocol:
(§1)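 Luminescent ATP readout (CellTiter-Glo) after 48 hr drug exposure gives viability. Curves span 11 concentrations and are normalized to DMSO and empty wells. Activity is reported as area under the curve and its Z-transform within each cell line.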
In general terms: ATP-based viability assays read luminescence as a measure of living cells.

Test [9] in a line: BET inhibitor-based combinations targeting novel dependencies in MECOM-rearranged (r) AML: OCI-AML3 cell line (AID 2202232). Also: nearly all actives have a fitted effect of over 35% in size. Also: potency is read from the fitted curve at half-maximal effect. The following applies: Potency: OCI-AML3 viability. The method in brief:
as §1

The nature of test [10]: BET inhibitor-based combinations targeting novel dependencies in MECOM-rearranged (r) AML: MV-4-11 cell line (AID 2202233). Also: nearly all actives have a fitted effect of over 45% in size. Also: potency is read from the fitted curve at half-maximal effect. The method in brief:
(§2)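 Luminescent ATP readout (CellTiter-Glo, 15 min at room temperature) after 48 hr drug exposure gave viability. Dose-response curves, normalized to DMSO and empty-well controls, were summarized as area under the curve and its mean-centred Z-score.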

The nature of test [11]: BET inhibitor-based combinations targeting novel dependencies in MECOM-rearranged (r) AML: HNT-34 cell line (AID 2202234). Also: nearly all actives have a fitted effect of over 35% in size. Also: potency is read from the fitted curve at half-maximal effect. A digest of the protocol: as §2
Test [12] is described as follows: BET inhibitor-based combinations targeting novel dependencies in MECOM-rearranged (r) AML: UCSD-AML1 cell line (AID 2202235). Also: nearly all actives have a fitted effect of over 40% in size. Also: potency is read from the fitted curve at half-maximal effect. A digest of the protocol:
as §2

Test [13] is described as follows: BET inhibitor-based combinations targeting novel dependencies in MECOM-rearranged (r) AML: AML-191 cell line (AID 2202236; also: nearly all actives have a fitted effect of over 35% in size; also: potency is read from the fitted curve at half-maximal effect). The method in brief:
as §1

Test [14] can be described thus: BET inhibitor-based combinations targeting novel dependencies in MECOM-rearranged (r) AML: AML-194 cell line (AID 2202237; also: nearly all actives have a fitted effect of over 40% in size; also: potency is read from the fitted curve at half-maximal effect). The method in brief:
as §1

In test [15] the target is Retinaldehyde dehydrogenase 3 (Homo sapiens) (UniProt P47895). Put plainly: qHTS for Inhibitors of the Aldehyde Dehydrogenase Family (ALDH1A3) Validation screen (AID 2061312). Also: nearly all actives have a fitted effect of over 45% in size. Also: potency is read from the fitted curve at half-maximal effect.
Test [16] can be described thus: qHTS for Inhibitors of the Aldehyde Dehydrogenase Family (ALDH1A2, ALDH1A3, ALDH2, ALDH3A1) (AID 2061307). Also: % is scaled to controls: 0 for no effect and ±100 for the full control effect; nearly all actives have a fitted effect of over 50% in size.

Values joined by “and” are separate entries in the source; they are usually repeats but may differ in a detail not shown here. Equal values may be shown once. Results filed as inconclusive are left out. Unmarked numbers belong to inactive results. Active and inactive are the calls of the source. Unless noted, calls follow the shape of the dose curve; as a rule, active = well fitted curve in the direction sought with a large enough effect; inconclusive = small, poorly fitted or top-dose-only effect, or another doubt; inactive = no such curve, though single readings can be large; an effect the other way counts as inactive or inconclusive.

Sequence of Cellular tumor antigen p53 (Homo sapiens) (P04637 whole entry, looked up): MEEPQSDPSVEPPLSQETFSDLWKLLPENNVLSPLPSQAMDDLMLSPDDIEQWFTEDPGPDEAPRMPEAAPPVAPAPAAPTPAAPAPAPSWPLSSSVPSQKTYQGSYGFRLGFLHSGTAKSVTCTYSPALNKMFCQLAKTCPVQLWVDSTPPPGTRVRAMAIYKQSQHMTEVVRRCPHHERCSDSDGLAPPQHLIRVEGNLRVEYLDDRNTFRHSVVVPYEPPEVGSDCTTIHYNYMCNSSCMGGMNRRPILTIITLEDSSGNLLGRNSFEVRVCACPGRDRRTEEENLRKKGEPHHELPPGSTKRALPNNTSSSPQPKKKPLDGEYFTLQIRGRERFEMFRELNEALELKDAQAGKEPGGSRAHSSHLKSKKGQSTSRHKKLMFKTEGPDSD

For the compound `CC1=CC(=O)C(=C(C)C)CC2C(C)(O)CCC12O` (configuration not stated), the activation in test [1] is -8.93%. The Potency entry in test [2], in [3], in test [4], in [5] and in [6] was “inactive” throughout.

Turning to `Cc1ccc(CN2CCNCC2)cc1NC(=O)CNc1ccc(F)c(F)c1`, the activation in test [1] is -12.8% and -5.25%. The Potency result in test [2], in test [3], in test [7], in test [5], in test [9] and in test [10] was “inactive” each time. Further, the Potency result in [11], in [12], in test [13] and in [14] was “inactive” each time. The Potency in test [6] is 12.7 µM (active). Moreover, in test [8], the viability is 115%.

Take `OC/C=C/C=C/[C@H]1Cc2cc(O)cc(O)c2O1`: the activation in [1] is 0.893%. The Potency result in test [2], in test [3] and in [4] was “inactive” in each case.

Take `Cc1[nH]c(/C=C2\C(=O)Nc3cc(-c4ccccc4)ccc32)c(C)c1CCC(=O)O`: the activation in test [1] was -26.3%. The Potency entry in test [2], in test [3], in [15], in test [5] and in test [6] was “inactive” in each case.

Consider `COc1ccc(-c2ccn(CC[C@](C)(C(=O)NO)S(C)(=O)=O)c(=O)c2)c(F)c1`, for which the activation in test [1] was -16.3%. Also, the Potency was 7.94 µM (active) in test [2], 7.98 µM (active) in [7], 5.65 µM (active) in test [4] and 2.52 µM (active) in test [6]. In addition, in [3], the Potency entry is “inactive”.

`C=C1C(=O)OC2C1CCC(=C)C1CC(OC(C)=O)C(=C)C12` (configuration not stated): in [1], the Potency was 16.9 µM (active). The Potency result in [2], in test [3] and in [5] was “inactive” each time.

Turning to `CC1(C)O[C@@]2(C)CC[C@@H]1C[C@@H]2OC1OC(CO)C(O)C(O)C1O` (some centres not stated), the activation in test [1] was -6.11%. The Potency entry in test [2], in test [3], in test [4], in [5] and in [6] was “inactive” throughout.

Take `COc1ccc(-c2c(-c3cc(C(=O)O)ccn3)ncn2C)cc1`: in test [1], the activation is -2.33%. For the same compound, the Potency result in test [2], in test [5] and in test [6] was “inactive” each time. Also, in [4], the Potency was 28.3 µM (active).

Take `CN1CCN(C(=O)CN[C@@H]2C[C@H]2c2ccc(OCc3ccccc3)cc2)CC1`: in test [1], the activation is 68.2%. The Potency in test [2] is 14.1 µM (active); in test [7], 3.98 µM (active); in test [15] it was 1.41 µM (active); in test [6] it was 20.1 µM (active).

In the case of `C/C=C/C=C/c1cc2c(C=O)c(O)c(CC=C(C)C)cc2o1`, the Potency is 26.9 µM (active) in test [1]; 11.3 µM (active) in [2]; 28.2 µM (active) in [3]; 10.1 µM (active) in [4]; 11.3 µM (active) in [6]. For the same compound, the Potency result in test [5] was “inactive”.

Take `CC1=C2CC3C(CCC3(C)O)C(C)(O)CC2OC1=O` (configuration not stated): the activation in [1] is -2.68%. Moreover, the Potency result in test [2], in [3], in test [4], in test [5] and in [6] was “inactive” each time.

As for `OC[C@H]1O[C@@H](OC(CCCCc2ccc(O)cc2)CCc2ccc(O)cc2)[C@H](O)[C@@H](O)[C@@H]1O` (some centres not stated), the activation in test [1] was -9.92%. The Potency entry in [16] and in test [3] was “inactive” each time.

Regarding `Cc1ccc(NC(=O)N2CCN(c3nc(N)nc4sc(-c5cccnc5)nc34)CC2)cc1`, in [1], the activation is 26.7%. For the same compound, the Potency in test [2] was 0.0355 µM (active); in test [7] it was 2.52 µM (active); in test [15] it was 2.82 µM (active); in [4], 14.1 µM (active); in test [6], 28.3 µM (active).

With `C=C1C(=O)OC2CC(C)=C(C(C)CCCO)C(O)C12` (configuration not stated), in test [1], the activation is 7.14%. Moreover, the Potency entry in test [2], in test [3], in test [4] and in test [5] was “inactive” throughout.

Turning to `Cn1cc(Nc2cnccc2C(=O)O)c2cccnc21`, the activation in test [1] is 4.33%. The Potency entry in test [2], in test [3], in test [7], in test [4] and in [5] was “inactive” each time.

In the case of `Clc1ncoc1-c1c[nH]c2ccccc12`, the activation in [1] was 11.5%. Besides, the Potency entry in [2], in test [3], in test [7], in test [4] and in test [5] was “inactive” each time.

For `COC(=O)C1=CO[C@@H](O[C@@H]2O[C@H](COC(=O)/C=C/c3cc(OC)c(O)c(OC)c3)[C@@H](O)[C@H](O)[C@H]2O)[C@@H]2C(CO)=CC[C@H]12`, the activation in test [1] was -16.8%. Besides, the Potency result in test [16] and in test [3] was “inactive” throughout.

As for `O=C(O)c1cn(C2CC2)c2cc(N3C[C@@H]4C[C@H]3CN4)c(F)cc2c1=O`, in test [1], the activation is 11.7%. Besides, the Potency result in [2], in [3], in test [7], in test [4] and in test [5] was “inactive” throughout. Also, the Potency in [6] was 31.8 µM (active).

In the case of `C=C[C@H]1[C@H](O[C@@H]2O[C@H](CO)[C@@H](O)[C@H](O)[C@H]2O)OC=C(C(=O)OC)[C@H]1CCOC(=O)c1cc(O)c(O)c(O)c1`, the activation in test [1] is 0%. The Potency result in test [2], in test [3], in test [4] and in test [6] was “inactive” in each case. For the same compound, in [7], the Potency is 6.18 µM (active).

Regarding `Cn1cc(-c2ccc3ncc(Cc4ccc5ncccc5c4)n3n2)cn1`, in [1], the activation was 15.2% and 9.55%. Besides, the Potency entry in [2], in test [3], in test [5], in test [6] and in test [12] was “inactive” each time. Also, the viability in test [8] is 105%. Also, the Potency is 18.6 µM (active) in test [10] and 13.2 µM (active) in [13].

Take `C=CC(=O)Nc1cccc(Nc2nc(Nc3ccc(Oc4ccnc(C(=O)NC)c4)cc3)ncc2F)c1`: the Potency is 4.26 µM (active) in test [1]; 23.5 µM (active) in test [8]; 18.6 µM (active) in test [9]; 6.61 µM (active) in test [10]; 8.33 µM (active) in test [11]; 18.6 µM (active) in test [12]. Besides, the values for the Potency in test [13] and in test [14] were 16.6 µM (active) and 18.6 µM (active), respectively. For the same compound, the Potency result in test [2], in [3], in test [7], in test [4], in test [5] and in test [6] was “inactive” each time.

`OC[C@@]1(O)CO[C@@H](OC[C@H]2O[C@@H](Oc3c[nH]c4ccccc34)[C@H](O)[C@@H](O)[C@@H]2O)[C@@H]1O`: the activation in test [1] was -5.34%. Further, the Potency entry in [2], in test [3], in test [5] and in [6] was “inactive” in each case.

The viability is a read-out of living cells in per cent, often relative to untreated cells.
